Assay outcomes as filed in PubChem BioAssay.
Hsp90 Hop PPI: changes Hsp90-Hop TPR2A binding signal, up or down. AID 595. Potency, µM (top dose mostly 57 µM). 71,000 compounds, 0.44% hits. AlphaScreen TPR2A-His6 binding biotin-Hsp90 C-terminal peptide; active = well fitted curve in either direction with a large enough effect; inconclusive = small, poorly fitted or top-dose-only effect, or another doubt
USP2a inhib: inhibitors of human ubiquitin-specific protease USP2a; USP2a enzymatic assay, qHTS inhibition; Potency, µM (top dose mostly 38.3 µM), actives largely listed as inhibitors; 60,000 compounds, 0.1% hits; AID 927; note: nearly all actives have a fitted effect of over 60% in size
Target sequence (O75604 whole entry, looked up): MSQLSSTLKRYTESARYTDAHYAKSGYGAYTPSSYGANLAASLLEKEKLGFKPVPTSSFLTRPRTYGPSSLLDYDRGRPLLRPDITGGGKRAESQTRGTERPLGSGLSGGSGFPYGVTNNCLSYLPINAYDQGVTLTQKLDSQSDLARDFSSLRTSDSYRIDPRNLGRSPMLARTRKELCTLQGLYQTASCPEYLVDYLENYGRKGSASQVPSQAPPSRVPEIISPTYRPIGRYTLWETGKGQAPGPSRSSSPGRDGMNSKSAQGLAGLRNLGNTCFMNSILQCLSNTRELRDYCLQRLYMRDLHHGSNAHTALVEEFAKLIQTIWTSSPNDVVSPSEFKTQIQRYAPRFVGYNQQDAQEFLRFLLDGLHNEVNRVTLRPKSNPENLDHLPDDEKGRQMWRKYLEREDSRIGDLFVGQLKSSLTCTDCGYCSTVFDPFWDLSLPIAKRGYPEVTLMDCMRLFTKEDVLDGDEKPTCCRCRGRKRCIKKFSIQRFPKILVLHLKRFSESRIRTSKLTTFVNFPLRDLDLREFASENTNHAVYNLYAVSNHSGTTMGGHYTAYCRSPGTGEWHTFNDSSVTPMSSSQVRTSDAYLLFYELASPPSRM
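USP2 core (20 nM final) was preincubated with compound for 30 min at RT in 20 mM Tris-HCl pH 8.0, 2 mM CaCl2, 2 mM beta-mercaptoethanol; Ub-PLA2 (20 nM) plus NBD C6-HPC (20 uM) then added, fluorescence read after 2.5 h.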
15-hLO inh: blocks human 15-lipoxygenase activity; purified 15hLO-1, xylenol orange hydroperoxide absorbance; Potency, µM (titrated, usually from 57.1 µM), usual class: inhibitors; 74,000 compounds, 1.4% hits; note: nearly all actives have a fitted effect of over 55% in size
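Inhibition is scored from a chromogenic endpoint. After 15 min enzyme-compound contact, arachidonic acid (50 uM final) reacts 6 min with 40 nM 15hLO-1 at room temperature, then Fe-XO reagent is added for 30 min and absorbance ratio recorded.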
Tau fil binding: tau filament binding | P10636 | recombinant tau filaments, thioflavin S fluorescence, 15 h; filaments grown with octadecylsulfate alongside compound | Potency, µM (doses to about 57.1 µM) | 71,000 compounds, 2% hits | AID 596;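 note: actives lower thioflavin S fluorescence by blocking filaments or displacing dye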
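His-tagged recombinant human tau (exons 2, 3 and 10 included), 1 uM, was induced to fibrillize by 30 uM sodium octadecylsulfate with compound present. After 15 h at 37 C, thioflavine S fluorescence (ex 450, em 510 nm) was read.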
Hsp90 TPR2A CRC: confirmation and counter-screen of Hsp90 TPR2A co-chaperone interaction disrupters | shares compounds with Hsp90 Hop PPI | activity, negative = inhibition, % at 40 µM or 46 µM, hits read low | AlphaScreen TPR2A-His6 / biotin-Hsp90 peptide binding | AID 632 | 45 compounds, 100% hits;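 active = compound lowering the Hsp90 and TPR2A binding signal, whether or not the linker counterscreen also flagged it as an artifact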
Hits are given with their value; ! = a repeat was not active; [ ] = another dose, or the depositor's remark. Shown are actives, neighbours in structure and some others; about 3.2% of the full set was active somewhere. Unless noted, calls come from the whole dose curve; as a rule, active = well fitted curve in the direction sought with a large enough effect; inconclusive = small, poorly fitted or top-dose-only effect, or another doubt; inactive = no such curve, though single readings can be large; an effect the other way counts as inactive or inconclusive.

Results for C=CCCN1C[C@@H]2C[C@H](C1)c1cccc(=O)n1C2 ?
Hsp90 Hop PPI: inactive; Tau fil binding: inactive

Results for Cc1cccc(C2=NCC(=O)N(CC(=O)NCc3ccco3)c3sc4c(c32)CCCC4)c1 ?
Hsp90 Hop PPI: inactive; USP2a inhib: inactive; 15-hLO inh: 25µM; Tau fil binding: inactive

What do the screens show for `CC[C@H](CO)NC(=O)[C@@H]1C=C2c3cccc4c3c(cn4C)C[C@@H]2N(C)C1`?
Hsp90 Hop PPI: inactive; USP2a inhib: inactive; 15-hLO inh: inactive; Tau fil binding: inactive

How did CC(=O)[O-].CC(=O)[O-].CC(=O)[O-].[Cr+3] do in these assays?
Hsp90 Hop PPI: inactive; 15-hLO inh: inactive; Tau fil binding: 13µM

What do the screens show for `Ic1ccccc1CN[C@@H]1C2CCN(CC2)[C@H]1C(c1ccccc1)c1ccccc1`?
Hsp90 Hop PPI: inactive; USP2a inhib: inactive; 15-hLO inh: inactive; Tau fil binding: inactive

How did O=c1c2ccccc2nc(CSc2ncnc3nc[nH]c23)n1-c1ccccc1 do in these assays?
Hsp90 Hop PPI: inconclusive; USP2a inhib: inactive; 15-hLO inh: inactive; Tau fil binding: inactive

How did C=CCN1CCc2cccc3c2[C@@H]1Cc1ccc(O)c(O)c1-3 do in these assays?
Hsp90 Hop PPI: inconclusive; USP2a inhib: inactive; 15-hLO inh: inconclusive; Tau fil binding: inactive

What do the screens show for `NC(=NCCC[C@@H](N)C(=O)O)N[N+](=O)[O-]`?
Hsp90 Hop PPI: inactive; Tau fil binding: inactive

What do the screens show for `c1ccc(CCCN2CCN(CCOC(c3ccccc3)c3ccccc3)CC2)cc1`?
Hsp90 Hop PPI: inactive; USP2a inhib: inactive; 15-hLO inh: 25µM; Tau fil binding: inactive

How did CC(C)N[C@@H](C)Cc1ccc(I)cc1 do in these assays?
Hsp90 Hop PPI: inactive; USP2a inhib: inactive; 15-hLO inh: inactive; Tau fil binding: inactive

What do the screens show for `CN1CCN(c2ccc(N)c(N3CCN(C)CC3)c2)CC1`?
Hsp90 Hop PPI: inactive; USP2a inhib: inactive; 15-hLO inh: inactive; Tau fil binding: 20µM

Results for CCCN1CCc2cc(O)cc3c2[C@H]1Cc1ccc(O)c(O)c1-3 ?
Hsp90 Hop PPI: inactive; USP2a inhib: inactive; 15-hLO inh: inactive; Tau fil binding: 25µM

What do the screens show for `C=CCN1C[C@H](C)N([C@@H](c2ccccc2)c2ccc(C(=O)N(CC)CC)cc2)C[C@H]1C`?
Hsp90 Hop PPI: inconclusive; 15-hLO inh: inactive; Tau fil binding: inactive

What do the screens show for `CC(=O)OCC1=C(C(=O)O)N2C(=O)[C@@H](N)[C@@H]2SC1`?
Hsp90 Hop PPI: inactive; USP2a inhib: inactive; 15-hLO inh: inactive; Tau fil binding: inactive

Results for Nc1c(C(=O)NCCN2CCOCC2)c2nc3ccccc3nc2n1Cc1ccco1 ?
Hsp90 Hop PPI: inactive; USP2a inhib: inactive; 15-hLO inh: 13µM; Tau fil binding: inactive

What do the screens show for `COc1cc2c(cc1OC)[C@@H]1C(=O)c3ccc(OC)c(CC=C(C)C)c3OC1CO2` (stereo not given in full)?
USP2a inhib: inactive; 15-hLO inh: 16µM

What do the screens show for `CN[C@H]1[C@H]2[C@H]3CCN2C[C@@H]1O3`?
Hsp90 Hop PPI: inactive; Tau fil binding: inconclusive

How did O=c1cccc2n1C[C@H]1C[C@@H]2CN(CCO)C1 do in these assays?
Hsp90 Hop PPI: inactive; Tau fil binding: inactive

Results for Cn1ncnc2c(=O)n(C)c(=O)nc1-2 ?
Hsp90 Hop PPI: 0.79µM; USP2a inhib: inactive; 15-hLO inh: inactive; Tau fil binding: inactive; Hsp90 TPR2A CRC: active

Results for C=C(C)[C@@H]1CN[C@H](C(=O)O)[C@H]1CC(=O)O ?
Hsp90 Hop PPI: inactive; Tau fil binding: inactive

What do the screens show for `NCCCCN=C(N)N`?
Hsp90 Hop PPI: inactive; USP2a inhib: inactive; 15-hLO inh: inconclusive; Tau fil binding: 40µM!

Results for CN(C)c1ccc(N)cc1 ?
Hsp90 Hop PPI: inconclusive; 15-hLO inh: inconclusive; Tau fil binding: 13µM

Results for CSC([N-]/N=C/c1cccc(C)n1)=[S]=[Cu].CS[C@H]([S-])[N-]/N=C/c1cccc(C)n1 ?
Hsp90 Hop PPI: 3.2µM; 15-hLO inh: inconclusive; Tau fil binding: inconclusive

What do the screens show for `C[C@H](N)[C@H](O)c1ccc(O)c(O)c1`?
Hsp90 Hop PPI: inconclusive; USP2a inhib: inactive; 15-hLO inh: 3.2µM!; Tau fil binding: inactive

How did C/C=C(\C)C(=O)O[C@@H]1C(C)=C2[C@H]([C@@H]1OC(=O)CCCCCCC)[C@@](C)(OC(C)=O)C[C@@H](OC(=O)CCC)[C@@]1(O)[C@H]2OC(=O)[C@]1(C)O do in these assays?
Hsp90 Hop PPI: inactive; USP2a inhib: inactive; 15-hLO inh: 20µM; Tau fil binding: inactive

What do the screens show for `COCc1cc(C)c(C#N)c(=S)[nH]1`?
Hsp90 Hop PPI: inactive; USP2a inhib: inactive; 15-hLO inh: 1.6µM; Tau fil binding: inactive

Results for Cn1c(O)c(C=NCc2ccco2)c(=O)n(C)c1=O ?
Hsp90 Hop PPI: inactive; USP2a inhib: inactive; 15-hLO inh: 32µM; Tau fil binding: inactive

How did C[C@H]1C(=O)O[C@H]2CCN3CC=C(COC(=O)[C@](C)(O)[C@@]1(C)O)[C@H]23 do in these assays?
Hsp90 Hop PPI: inactive; Tau fil binding: inactive

How did C=CCc1c(C)[nH]c(=S)c(C#N)c1C do in these assays?
Hsp90 Hop PPI: inactive; USP2a inhib: inactive; 15-hLO inh: 16µM; Tau fil binding: inactive

What do the screens show for `CNc1ccc2oc(C[C@@H]3O[C@@]4(CC[C@H]3C)O[C@@H]([C@@H](C)C(=O)c3ccc[nH]3)[C@@H](C)C[C@H]4C)nc2c1C(=O)O`?
Hsp90 Hop PPI: inactive; Tau fil binding: inactive

Results for CC(C)C[C@H]1C(=O)N2CCC[C@@H]2[C@]2(O)O[C@](NC(=O)[C@H]3C=C4c5cccc6[nH]cc(c56)C[C@H]4N(C)C3)(C(C)C)C(=O)N12 ?
Hsp90 Hop PPI: inconclusive; Tau fil binding: inactive

How did C=C(C)CN1CC[C@@]23c4c5ccc(O)c4O[C@H]2c2[nH]c4ccccc4c2C[C@]3(O)[C@@H]1C5 do in these assays?
Hsp90 Hop PPI: inactive; 15-hLO inh: inactive; Tau fil binding: inconclusive

Results for Cc1ccc(OP(=O)(Oc2ccc(C)cc2)Oc2ccc(C)cc2)cc1 ?
Hsp90 Hop PPI: 16µM; 15-hLO inh: inactive; Tau fil binding: inactive

How did O=CN1C[C@H]2C[C@@H](C1)c1cccc(=O)n1C2 do in these assays?
Hsp90 Hop PPI: inactive; Tau fil binding: inactive

How did C[C@@H](O)CN(CCN(C[C@@H](C)O)C[C@@H](C)O)C[C@@H](C)O.O=[N+]([O-])O.[Cu] do in these assays?
Hsp90 Hop PPI: inactive[11 µM]; 15-hLO inh: 4µM; Tau fil binding: inconclusive

How did CC[C@H]1CN2CC[C@@H]1C[C@@H]2[C@H](O)c1ccnc2ccccc12 do in these assays?
Hsp90 Hop PPI: inactive; Tau fil binding: inactive

What do the screens show for `C=C1C/C(=C\C)C(=O)O[C@@H]2CCN3CC=C(COC(=O)[C@]1(C)O)[C@H]23`?
Hsp90 Hop PPI: inactive; Tau fil binding: inconclusive

How did O=C1C[C@H]2OCCC=C3CN4CC[C@@]56c7ccccc7N1[C@@H]5[C@H]2[C@H]3C[C@@H]46 do in these assays?
Hsp90 Hop PPI: inactive; Tau fil binding: inactive
